# Screens as filed in PubChem BioAssay.
# A selection: hits, their analogues and other compounds. The true share with any hit is near 7.3%.
# FLuc counter: inhibits or activates purified firefly luciferase, miR-21 counter-screen. P08659. AID 588342. hit rate 6.9% among 360,000. purified FLuc, Km substrates, luminescence inhibition. Potency, µM (doses to about 57.5 µM), inactives show at the highest dose activity change, negative = inhibition, hits mostly inhibitors;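 further: plate controls were vehicle for no effect and reference inhibitor for full effect; nearly all actives have a fitted effect of over 55% in size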
# Target sequence (P08659 whole entry, looked up): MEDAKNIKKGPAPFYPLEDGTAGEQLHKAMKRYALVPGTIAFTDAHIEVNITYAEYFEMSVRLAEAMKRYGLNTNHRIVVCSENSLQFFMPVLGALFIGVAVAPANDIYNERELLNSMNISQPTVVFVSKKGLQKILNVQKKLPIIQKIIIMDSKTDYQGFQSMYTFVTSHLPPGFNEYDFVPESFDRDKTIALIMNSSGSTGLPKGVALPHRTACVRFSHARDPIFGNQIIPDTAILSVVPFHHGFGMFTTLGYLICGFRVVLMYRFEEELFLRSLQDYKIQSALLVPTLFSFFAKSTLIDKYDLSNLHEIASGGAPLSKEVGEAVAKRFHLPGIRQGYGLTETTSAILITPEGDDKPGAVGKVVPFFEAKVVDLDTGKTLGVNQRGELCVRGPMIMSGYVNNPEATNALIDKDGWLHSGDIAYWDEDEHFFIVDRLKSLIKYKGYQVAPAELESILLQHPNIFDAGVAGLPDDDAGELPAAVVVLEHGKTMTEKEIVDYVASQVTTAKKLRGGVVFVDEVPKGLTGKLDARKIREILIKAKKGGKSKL
#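 Purified P. pyralis luciferase (10nM final) with 10uM D-luciferin and 10uM ATP (Km levels) in 50mM Tris acetate pH 7.5, 10mM Mg acetate, 0.01% Tween-20, 0.05% BSA; qHTS 6-point titration, ~60 µM downward; luminescence read.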
# KinaseGlo FLuc: blocks Kinase-Glo luciferase, a counter-screen artifact. Q27757. Kinase-Glo luciferase, ATP luminescence, 8 min. Potency, µM (doses to about 38.3 µM), inactives show top-dose activity change, negative = inhibition, most hits filed as inhibitors. hit rate 0.28% among 200,000; further: on the % scale 0 is the no-effect control and ±100 the full control effect; nearly all actives have a fitted effect of over 60% in size
#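 Recombinant Kinase-Glo luciferase, 10 uM ATP (linear range), luciferin; imidazole pH 7.2 / KCl / MgCl2 / Tween / BSA buffer; 8 min RT; luminescence.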
# NPC1 promoter act: activators of NPC1 promoter; Huh7 NPC1 promoter luciferase reporter, 24 h; Potency, µM (titrated, usually from 9.22 µM), without a hit: top-dose activation, usual class: activators; hit rate 2.4% among 320,000; further: % of control where 0% means no effect; nearly all actives have a fitted effect of over 60% in size
#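 NPC1 promoter–luciferase Huh7 cells; 24 h compound; luminescence.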
# SMN2 splice enh: SMN2 splice variant enhancement. HEK293 SMN2-luciferase splicing reporter, luminescence, 30-36 h. Potency, µM (titrated, usually from 46.1 µM), inactives show top-dose activity change, positive = activation, hits mostly activators. hit rate 2.8% among 210,000. AID 1458; further: % of control where 0% means no effect; nearly all actives have a fitted effect of over 55% in size
#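 HEK293 cells carry an SMN2 […]–luciferase reporter in which exon 7 inclusion puts luciferase in frame. Cells were plated 10-12 h before compound addition, then incubated 30-36 h at 37C. ONE-Glo luminescence was read; sodium butyrate at 4.5 mM final served as control.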
# Rab9 prom act: activates the Rab9 promoter; Huh7 Rab9 promoter-luciferase reporter, luminescence, 24 h; Potency, µM (highest dose often 9.22 µM), for the others: at the highest dose activation, negative = inhibition, hits mostly activators; hit rate 2.8% among 320,000; AID 485297; further: % of control where 0% means no effect; nearly all actives have a fitted effect of over 60% in size
#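 Steps: seed 1500 Huh7 Rab9-luc cells per well, rest 2 h at 37 °C; add compound in DMSO; incubate 24 h; add luciferase reagent, 10 min ambient; read luminescence.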
# ELG1 genotoxic: inducers of genotoxicity in HEK293T ELG1-luciferase cells; HEK293T ELG1-luciferase reporter, luminescence, 16 h; AID 504466; hit rate 1.3% among 330,000; Potency, µM (series often up to 46 µM), inactives show top-dose activity change, positive = activation, actives largely listed as activators; further: % of control where 0% means no effect; nearly all actives have a fitted effect of over 60% in size
#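 HEK293T cells expressing luciferase-tagged ELG1 were exposed to compound or DMSO vehicle for 16 hr at 37 °C and 5% CO2. Luciferase activity was then measured with ONE-Glo after 30 min at room temperature.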
# Starred values were filed as active, the others as inactive; ? = inconclusive; . = not tested or not shown; [ ] = another dose, or the depositor's remark. The call rests on the fitted dose curve; in most records, active means well fitted curve in the direction sought with a large enough effect; inconclusive means small, poorly fitted or top-dose-only effect, or another doubt; inactive means no such curve, though single readings can be large; an effect the other way counts as inactive or inconclusive. Potency means the concentration at half of the fitted maximal effect.
SMILES,FLuc counter,KinaseGlo FLuc,NPC1 promoter act,SMN2 splice enh,Rab9 prom act,ELG1 genotoxic
Cc1cc(C)c2c(-n3cccc3)c(C(=O)NCCc3ccccc3)sc2n1,-2%,.,.,.,.,.
COc1ccc(CCC(=O)Nc2cnc3ccccc3c2)cc1,?,.,0%,.,-3%,2%
COc1cccc2sc(Nc3nnc(-c4ccc(F)cc4)o3)nc12,24µM*,-2%,-3%,6%,-9%,?
O=C(Nc1cn(-c2ccccc2)nc1-c1cccs1)c1ccco1,17µM*,14%,13%,2%,-7%,0%
CN1CCN(CC(=O)N(C)c2nc(-c3ccccc3)cs2)CC1,15µM*,-1%,4µM*,-35%,2.8µM*,?
COc1ccc(/C=C/C(=O)c2ccc(Cl)s2)cc1O,1.1µM*,-6%,-5%,-12%,6%,?
Cc1ccc(/C=C2\C(=O)ON=C2c2ccccc2)o1,1.1µM*,0%,1%,.,-12%,1%
COc1ccc(S(=O)(=O)c2cc3cc(C(C)(C)C)cc(O)c3oc2=O)cc1,-18%,.,.,-47%,.,.
Cc1cccc(NC(=O)c2cc(-c3ccc(C)s3)nc3ccccc23)n1,11µM*,0%,3%,-31%,0%,-9%
O=C(CN1C(=O)COc2ccccc21)NCCc1ccc(Cl)cc1,-19%,.,.,.,.,.
Cc1nnc(SCC(=O)c2ccc(Br)cc2)s1,17µM*,-1%,10%,-8%,17%,-1%
C=CCOc1ccc(/C=C2\SC(=S)N(C(C(=O)O)c3ccccc3)C2=O)cc1 (stereo not given),21µM*,.,0%,.,-3%,-3%
O=C(Nc1ccccc1C(=O)O)c1cccc(C(=O)Nc2ccccc2C(=O)O)c1,19µM*,.,0%,.,1%,-16%
COc1ccc(/C=C/c2cc(OC)c(OC)cc2CC[N+](C)(C)C)cc1,.,-3%,.,0%,.,.
COc1cc(CNC(=O)c2cnc3c(-c4cccc(C)c4)c(C)nn3c2C)cc(OC)c1OC,-5%,.,.,.,.,.
C/C(=N\Nc1ccc(Cl)c(C(=O)O)c1)c1cccc2ccccc12,?,.,4%,.,16%,27%
C=CCC1(CC=C)CCCN1C(=O)c1cc(COc2ccc(C)nc2)on1,19µM*,.,-24%,.,-29%,17%
Cc1csc(NC(=O)CSc2nnnn2C)n1,?,-2%,25%,14µM*,?,?
CCc1ccc(O)c(-c2cc(C(=O)Nc3cccnc3)[nH]n2)c1,11µM*,.,1.6µM*,.,2.2µM*,?
NC(=O)c1c(NC(=O)c2ccccc2Cl)sc2c1CCC2,15µM*,.,?,.,?,?
Cc1cccc(N2CCN(c3nc4ccccc4c4nnc(C)n34)CC2)c1C,2%,.,.,11%,.,.
O=c1c2c3c(sc2nc2n1CCCS2)CCCC3,19µM*,-6%,?,7%,?,26%
COc1ccccc1CNC(=O)Cn1c(=O)oc2ccccc21,0%,.,.,-1%,.,.
COCc1cc(=O)n2[nH]c(-c3ccco3)cc2n1,-14%,.,-6%,.,0%,3%
COc1ccccc1OCC(=O)N/N=C/c1c(O)ccc2ccccc12,?,.,-37%,.,-22%,-5%
SMILES,FLuc counter,KinaseGlo FLuc,NPC1 promoter act,SMN2 splice enh,Rab9 prom act,ELG1 genotoxic
CN(C)c1ccc(C=Nc2ccc(N(C)C)cc2)cc1,8.5µM*,-10%,0%,-62%,20%,?
COc1cccc2cc(C(=O)N(Cc3ccccc3)CC3CCCO3)c(=O)oc12 (stereo not given),-5%,3%,0%,1%,1%,1%
CN(C)S(=O)(=O)c1ccc(/C(O)=C2/C(=O)C(=O)N(Cc3cccnc3)C2c2cccs2)cc1 (stereo not given),-7%,.,-3%,.,3%,0%
CS/C(N)=C(C#N)/C(C#N)=C(\N)SC,.,-6%[39.9 µM],.,.,.,.
CCOC(=O)COc1c(OC)cc(Cl)cc1C1Nc2ccccc2C(=O)N1c1cccc(C)c1 (stereo not given),-3%,-6%,-3%,-2%,4%,5%
CCOc1ccc2nc(NC(=O)c3ccccc3)sc2c1,0.54µM*,.,.,1.3µM*,.,.
CC(C)c1nnc(NC(=O)c2cccs2)s1,13µM*,-10%,2.8µM*,14µM*,2.5µM*,4.1µM*
S=c1[nH]nc(-c2ccc3ccccc3n2)o1,?,-4%,-1%,-19%,-2%,11%
CCCCn1c(=O)c2[nH]c(C34CC5CC(CC3C5)C4)nc2n(CCCO)c1=O,.,-4%[39.9 µM],.,.,.,.
Cc1ccc(C(=O)ON=C2CCN(c3ccc([N+](=O)[O-])cc3)CC2)cc1,11µM*,-6%,0%,-6%,6%,-1%
COCCCn1nnnc1SCC(=O)Nc1ccc2c(c1)OCCO2,-9%,3%,-1%,.,-1%,3%
N=C1SCC(=O)N1/N=C/c1ccccc1,5.4µM*,-7%,0%,-33%,1%,-20%
COc1ccc([C@H]2Cc3cccc(O)c3C(=O)O2)cc1O,-25%,.,27%,.,19%,10%
COC(=O)c1sc(NC(=O)COc2ccccc2C)nc1C,?,-3%,11%,5%,?,?
